Assay outcomes as filed in PubChem BioAssay.
Mtb hypoxia rep – reduces hypoxia-regulated biosensor signal in M. tuberculosis | M. tuberculosis hypoxia-regulated fluorescent reporter, fluorescence | fluorescence inhibition, % (test concentration not listed) | 300,000 compounds, 0.1% hits; in the data active means fluorescence inhibition mostly above about 23%, no sharp cut-off; inactive means mostly below about 17%
TcdB inh – blocks C. difficile toxin B glycohydrolase activity; TcdB glycohydrolase enzymatic assay, plate reader; inhibition, % at 9.99 µM; 350,000 compounds, 0.24% hits; AID 652162; in the data active means inhibition above about 10%
PfHsp40 yeast – rescue of PfHsp40-mediated yeast toxicity; S. cerevisiae expressing PfHsp40, growth rescue, ATP luminescence; growth rescue, % at 12.5 µM; 340,000 compounds, 0.68% hits; AID 504582; in the data active means growth rescue above about 28%, passing the limit was not always enough;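 further: yeast W303a lacking pdr1 and pdr3 grown in galactose medium; growth measured after three days at 30 °C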
Sa ugtP lethal – kills S. aureus RN4220 lacking UgtP; growth inhibition, % (test concentration not listed); S. aureus RN4220 ugtP deletion, OD600 growth, 16 h; 330,000 compounds, 0.54% hits; in the data active means growth inhibition above about 68%;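 further: plate controls were untreated wells for no effect and antibiotic for full effect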
RN4220 kill – kills Staphylococcus aureus RN4220 | 330,000 compounds, 0.33% hits | S. aureus RN4220 growth, OD600, 16 h | AID 1259311 | inhibition, % (test concentration not listed); in the data active means inhibition above about 85%;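 further: plate controls were untreated cells for no effect and reference antibiotic for full effect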
MazEF act – MazEF (E. coli) toxin RNase activation. P0AE70. FAM/BHQ RNA-DNA oligo cleavage fluorescence, 5 h. activation, % at 20 µM. 350,000 compounds, 0.32% hits; in the data active means activation above about 50%
Target sequence (P0AE70 whole entry, looked up): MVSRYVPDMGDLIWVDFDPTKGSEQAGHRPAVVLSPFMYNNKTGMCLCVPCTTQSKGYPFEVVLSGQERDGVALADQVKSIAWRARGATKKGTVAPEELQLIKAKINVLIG
* hit, by the source's call. An excerpt weighted towards active compounds, which were near 1.3% of everything screened.

Screening CCc1ccc([C@@H]2CC=C(C(=O)O)[C@H](c3ccc(C)cc3)N2S(=O)(=O)c2ccc(C)cc2)cc1 returned Mtb hypoxia rep -4, TcdB inh 0, PfHsp40 yeast 14, Sa ugtP lethal 45, RN4220 kill 68 and MazEF act 4.
`Cc1ccccc1C1C(C#N)=C2NC(=O)c3c(sc4c3CCCCC4)N2C2=C1C(=O)CC(C)(C)C2` (configuration not stated) gave Mtb hypoxia rep -89, Sa ugtP lethal -9 and RN4220 kill -4.
COCC(=O)N1CC[C@@H]2[C@H]1c1cc(-c3ccccc3)ccc1N(C)[C@@H]2CO was read as TcdB inh 1.
For Cc1ccc(S(=O)(=O)N(C)c2c(C)ccc(S(=O)(=O)N3CCN(C)CC3)c2C)cc1 the results were Mtb hypoxia rep 10, TcdB inh 1, PfHsp40 yeast 49*, Sa ugtP lethal 5, RN4220 kill 7 and MazEF act -4.
`CNC(=O)C[C@H]1CC[C@@H]2[C@@H](COc3ccc(NS(=O)(=O)c4ccccc4C)cc3C(=O)N2C)O1` gave TcdB inh 7.
`O=C(Nc1cccnc1)c1ccc2ccccc2c1O` gave Mtb hypoxia rep 9, TcdB inh 9, PfHsp40 yeast 173*, Sa ugtP lethal 7, RN4220 kill 9 and MazEF act 12.
Cc1ccc(C=NNC(=O)CN2CCN(Cc3ccccc3Cl)CC2)o1 was read as Mtb hypoxia rep 11, Sa ugtP lethal 5 and RN4220 kill 3.
Screening CCCCOc1cccc(C2C(C(=O)c3ccc(C)o3)=C(O)C(=O)N2c2nnc(C)s2)c1 (configuration not stated) returned Mtb hypoxia rep 6, TcdB inh 2, PfHsp40 yeast 0, Sa ugtP lethal 16, RN4220 kill 18 and MazEF act 154*.
`O=C(Nc1cccc2ccccc12)N1CC=C(c2ccccc2)CC1` gave Mtb hypoxia rep 10, PfHsp40 yeast -1, Sa ugtP lethal 3, RN4220 kill 4 and MazEF act 78*.
`CC(=O)c1cccc(NC(=O)NC2CCCCC2)c1` gave Mtb hypoxia rep -2, TcdB inh 1, PfHsp40 yeast 1, Sa ugtP lethal -4, RN4220 kill 3 and MazEF act -5.
For N#C[C@@H]1[C@@H](c2ccc(C3=CCCCC3)cc2)[C@@H](CO)N1C(=O)NC1CCCCC1 the results were TcdB inh 1.
COC(=O)C1=C(c2ccc(F)cc2OCc2ccccc2)CC2CCC1N2C(=O)NC1CC1 (configuration not stated) was read as Mtb hypoxia rep 0, Sa ugtP lethal -7 and RN4220 kill 2.
For C[C@H](CO)N1C[C@H](C)[C@@H](CN(C)C(=O)C2CCOCC2)Oc2ncc(C#CC3(O)CCCC3)cc2C1=O the results were TcdB inh 0.
Cc1nc(CNS(=O)(=O)c2ccc3ccccc3c2)cs1 was read as Mtb hypoxia rep -2, TcdB inh -10, PfHsp40 yeast 1, Sa ugtP lethal 1, RN4220 kill 4 and MazEF act 4.
`CCC(=O)N1CC[C@H]2[C@H](CO)Nc3ccc(-c4ccc(C(=O)N(C)C)cc4)cc3[C@H]21` gave TcdB inh -1.
O=C(CCCNC(=O)C(=Cc1ccc(F)cc1)NC(=O)c1ccccc1)OCc1ccccc1 was read as Mtb hypoxia rep 1, Sa ugtP lethal 14 and RN4220 kill 9.
`Cc1ccc(OC(=O)CCN2C(=O)c3ccccc3C2=O)cc1C` gave Mtb hypoxia rep 4, TcdB inh 1, PfHsp40 yeast 1, Sa ugtP lethal 90*, RN4220 kill 5 and MazEF act 4.
COC(=O)c1cc(=O)n(-c2ccc(C(F)(F)F)cc2)[nH]1 was read as Mtb hypoxia rep 14, TcdB inh 0, PfHsp40 yeast 190*, Sa ugtP lethal 14, RN4220 kill 28 and MazEF act 9.
Screening N#C/C(=C(/O)COc1ccccc1)c1nnc2n1CCCCC2 returned Mtb hypoxia rep 8, TcdB inh 0, PfHsp40 yeast 31*, Sa ugtP lethal 4, RN4220 kill 1 and MazEF act 12.
